# Screen size: about 17,000 compounds; about 260 (1.5%) were called active.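 How the source made its calls: active means spot fluorescence over background with P-value below 7% in all four replicate spots, showing protein binding; inactive means the rest.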 The entries come from a sample that favours actives as a whole.
# Molecular target: Myc proto-oncogene protein (Homo sapiens) (UniProt P01106)
# Experiment: binders of human c-Myc, primary screen, biochemical, small molecule microarray, anti-His fluorescence (AID 624141)
# Conditions: His-c-Myc binding
# Myc proto-oncogene protein (Homo sapiens), sequence (P01106 whole entry, looked up): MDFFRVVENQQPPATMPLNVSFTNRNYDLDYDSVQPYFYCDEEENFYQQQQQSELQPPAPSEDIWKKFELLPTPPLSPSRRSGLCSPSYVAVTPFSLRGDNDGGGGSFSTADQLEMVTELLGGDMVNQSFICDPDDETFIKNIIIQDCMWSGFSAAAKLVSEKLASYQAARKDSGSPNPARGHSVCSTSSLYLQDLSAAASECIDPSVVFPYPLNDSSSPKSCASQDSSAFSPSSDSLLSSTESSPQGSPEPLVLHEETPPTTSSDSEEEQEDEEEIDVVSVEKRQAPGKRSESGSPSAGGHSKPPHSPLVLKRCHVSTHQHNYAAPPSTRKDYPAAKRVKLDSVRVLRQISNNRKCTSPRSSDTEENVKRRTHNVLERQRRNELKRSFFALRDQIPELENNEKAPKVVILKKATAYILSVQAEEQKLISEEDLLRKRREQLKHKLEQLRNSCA
row,Compound,outcome
1,c1cncc(CNCCc2c[nH]c3ccccc23)c1,active
2,CN[C@@H]1C[C@H]2O[C@@](C)([C@@H]1OC)n1c3ccccc3c3c4c(c5c6ccccc6n2c5c31)C(=O)NC4,inactive
3,COc1ccc2[nH]cc(CCNCc3ccc(Br)cc3)c2c1,inactive
4,C[C@H](CO)N1C[C@H](C)[C@H](CN(C)C(=O)Oc2ccc3ccccc3c2)OCc2cnnn2CCCC1=O,inactive
5,c1ccc(CCCCN2CCC(c3ccccc3)CC2)cc1,inactive

# Reference: PubChem BioAssay AID624141 (Broad Institute, 2012)
